These results are taken from PubChem BioAssay (NCATS).

Records with an inconclusive call do not appear. Activity calls are given as the source filed them. Calls follow the shape of the dose curve; as a rule, active = well fitted cell-killing curve with a large enough effect; inconclusive = small, poorly fitted or top-dose-only effect, or effect the other way; inactive = no such curve, though single readings can be large or run the other way. Starred links: 1 amine or outer side, 2 acyl side, 3 side chain; linkers in the order of their positions; H or OH if unused. Positions of bridges follow the written chain, without caps; N, C: chain ends. Non-standard residues stand in square brackets, D forms with d. Residues, ends and D or L forms follow the SMILES beside them. Chains are numbered I, II in the order given. *: point of attachment. Actinocin(9to1) = Cc1c2oc3c(C)ccc(C(=O)[*:1])c3nc-2c(C(=O)[*:2])c(N)c1=O; NMeV = CN[CH](C(=O)O)C(C)C; Cbz = O=C(OCc1ccccc1)*; Sar = CNCC(=O)O
Potency is read from the fitted curve at half-maximal effect.

The nature of the assay: Quantitative High-Throughput drug screen in 47 multiple myeloma cell lines against the NCATS MIPE library collection: UTMC2_PLB cell viability assay (AID 1919868). Also: nearly all actives have a fitted effect of over 55% in size. The note with it: CellTiter-Glo ATP luminescence, 48 h; viability (% of DMSO control): at 45.8 µM (top of the series). An excerpt:
PI: Beverly A. Mock Ph.D.
Laboratory of Cancer Biology and Genetics,
Center for Cancer Research, National Cancer Institute,
National Institute of Health, Bethesda, Maryland
Drug resistance and disease progression are common in multiple myeloma (MM) patients, underscoring the need for new therapeutic combinations. […] We hypothesized that effective combinations would reduce MYC expression and enhance p16 activity. […] These preclinical data identify potentially useful drug combinations for evaluation in drug-resistant MM and reveal potential mechanisms of combined drug sensitivity.
Described herein is the primary MIPE qHTS used to cherrypick compounds. Validated compounds were then further tested for potential synergistic activiy.
[1] Peat TJ, Gaikwad SM, Dubois W, Gyabaah-Kessie N, Zhang S, Gorjifard S, Phyo Z, Andres M, Hughitt VK, Simpson RM, Miller MA, Girvin AT, Taylor A, Williams D, D'Antonio N, Zhang Y, Rajagopalan A, Flietner E, Wilson K, Zhang X, Shinn P, Klumpp-Thomas C, McKnight C, Itkin Z, Chen L, Kazandijian D, Zhang J, Michalowski AM, Simmons JK, Keats J, Thomas CJ, Mock BA. Drug combinations identified by high-throughput screening promote cell cycle transition and upregulate Smad pathways in myeloma. Cancer Lett. 2023 Aug 1;568:216284. doi: 10.1016/j.canlet.2023.216284. Epub 2023 Jun 24. PMID: 37356470; PMCID: PMC10408729.
SEQUENCE No. (e.g., 1, 2, 3, etc.); […] (e.g., Cells, Incubation, Reagent, etc.); VALUE and DESCRIPTION.
1; Cells; 5 uL; white, solid bottom 1536-well Greiner assay plate.
2; Compounds; 23 nL; Kalypsis pin tool (Wako USA) equipped with a 1536-well pin head to transfer to the assay plates.
3; Incubation; 48 hours; 37C incubation.
4; Reagent;5uL; CellTiter Glo (Promega).
5; Detector; 425V; Luminescence; Viewlux PerkinElmer.
NOTES (numbers refer to Sequence numbers above)
1. The cell-based screening methods employed in this study were like those previously published. Briefly, the corresponding myeloma cell lines were screened in 1,536-well plates with 500 cells, 5-uL per well for inhibition of cell viability (assessed by measuring ATP levels with CellTiterGlo).
2. NCATS MIPE 4.0 library of approved and investigational drugs were added using the Kalypsis pin tool. Wells treated with DMSO only for 100% viability and media only for 0% viability were used as controls.
3. The assay plates were covered and incubated for 48 hours in a 37C, 5% CO2 incubator with controlled humidity.
4. After 48 hours, CellTilter-GloTM luminescent substrate mix (Promega) reagent was added to the assay plate and plates we incubated for 5 min at room temperature.
5. Signal was measured as median relative luminescence units on a ViewLux (PerkinElmer) multiplate reader.
[1] Heske CM, Davis MI, Baumgart JT, Wilson K, Gormally MV, Chen L, Zhang X, Ceribelli M, Duveau DY, Guha R, Ferrer M, Arnaldez FI, Ji J, Tran HL, Zhang Y, Mendoza A, Helman LJ, Thomas CJ. Matrix Screen Identifies Synergistic Combination of PARP Inhibitors and Nicotinamide Phosphoribosyltransferase (NAMPT) Inhibitors in Ewing Sarcoma. Clin Cancer Res. 2017 Dec 1;23(23):7301-7311. doi: 10.1158/1078-0432.CCR-17-1121. Epub 2017 Sep 12. PMID: 28899971; PMCID: PMC6636827.
On the technique in general: In ATP-based viability assays light output follows the ATP content of the culture.
`O=C(O)[C@H](CC(=O)N1C[C@@H]2CCCC[C@H]2C1)Cc1ccccc1`: the Potency result is “inactive”. In the case of `COc1cc(C[C@@H](CO)[C@H](CO)Cc2ccc(O)c(OC)c2)ccc1O` it was 1.32 µM (active). As for `CCOc1cc2c(c(F)c1OCC)C(=N)N(CC(=O)c1cc(N3CCOCC3)c(OC)c(C(C)(C)C)c1)C2`, the Potency was 7.43 µM (active). In the case of `COc1cccc2c1C(=O)c1c(O)c3c(c(O)c1C2=O)C[C@@](O)(C(=O)CO)C[C@@H]3O[C@H]1C[C@H](N)[C@@H](O)[C@H](C)O1` it was 0.118 µM (active); in that of `O=C(C=CC#Cc1cccc(NS(=O)(=O)c2ccccc2)c1)NO`, 0.833 µM (active); in that of `CCN(CC)CCCCNc1ncc2c(n1)N(C)C(=O)N(c1c(Cl)c(OC)cc(OC)c1Cl)C2`, “inactive”. In the case of `NC(=O)Nc1sc(-c2ccc(F)cc2)cc1C(N)=O` it was 0.743 µM (active).

In the case of `CCn1c(=O)c2c(nc(C=Cc3ccc(OC)c(OC)c3)n2C)n(CC)c1=O`, the Potency result was “inactive”.

Consider `CC(O)(C#Cc1ccc2c(c1)N(c1nc(N)ncc1Cl)CC2)c1nccs1` (stereo not given), for which the Potency was 4.18 µM (active).

Regarding `C=CCNC1=C2C[C@@H](C)C[C@H](OC)[C@@H](O)[C@@H](C)C=C(C)[C@H](OC(N)=O)[C@@H](OC)C=CC=C(C)C(=O)NC(=CC1=O)C2=O`, the Potency is 1.32 µM (active). With `c1ccc(CNc2nc(NCc3ccccc3)c3ccccc3n2)cc1` the figure was 10.5 µM (active). Regarding `O=C1NC(=O)[C@@H](c2cn3c4c(cccc24)CCC3)[C@H]1c1c[nH]c2ccccc12`, the Potency was 0.332 µM (active). Consider `O=S(=O)(O)CCSSCCS(=O)(=O)O`, for which the Potency result was “inactive”.

Regarding `Oc1cc(-c2nc(-c3ccccc3)[nH]c2-c2ccncc2)ccc1Cl`, the Potency is 7.43 µM (active).

For `C=C1C[C@@]2(O)O[C@@]3(C[C@H]2C(C)C)[C@H](C)CC[C@H]13`, the Potency entry is “inactive”.

Consider `CC(C)c1cc(C(C)C)c(CC(=O)NS(=O)(=O)Oc2c(C(C)C)cccc2C(C)C)c(C(C)C)c1`, for which the Potency was 10.5 µM (active).

As for `C[N+]1(C)[C@@H]2C[C@@H](OC(=O)C(O)(c3cccs3)c3cccs3)C[C@H]1[C@@H]1O[C@@H]12`, the Potency entry was “inactive”. For the compound `C#CCC(Cc1cnc2nc(N)nc(N)c2n1)c1ccc(C(=O)N[C@@H](CCC(=O)O)C(=O)O)cc1` (stereo not given in full), the Potency is 0.372 µM (active).

With `O=C(C[C@@H]1CC=CCCC(=O)O[C@H](c2ccccc2)CNC1=O)NCc1ccc(Cl)cc1`, the Potency entry was “inactive”. With `CNC(=O)c1ccc(Nc2cc(Nc3ccccc3S(=O)(=O)C(C)C)c3cc[nH]c3n2)nc1` the figure was 0.418 µM (active). In the case of `COc1cc(OC)c(C=CS(=O)(=O)Cc2ccc(OC)c(NCC(=O)O)c2)c(OC)c1` it was 0.166 µM (active); in that of `C[C@H]1[C@@H](OC(=O)CCC(=O)O)O[C@@H]2O[C@@]3(C)CC[C@@H]4[C@H](C)CC[C@@H]1[C@@]24OO3`, 4.69 µM (active).

`CC[C@]12C=CCN3CC[C@@]4(c5cc([C@@]6(C(=O)OC)C[C@H]7C[C@@H](C(C)(F)F)CN(Cc8c6[nH]c6ccccc86)C7)c(OC)cc5N(C)[C@H]4[C@@](O)(C(=O)OC)[C@H]1OC(C)=O)[C@@H]32`: the Potency is 0.001 µM (active). `C=CC(=O)Nc1ccc2ncnc(Nc3ccc(OCc4cccc(F)c4)c(Cl)c3)c2c1`: the Potency is 0.743 µM (active). With `CCOc1cc2ncc(C#N)c(Nc3ccc(OCc4ccccn4)c(Cl)c3)c2cc1NC(=O)C=CCN(C)C` the figure was 0.209 µM (active); with `COc1ccc(CCC(=O)c2c(O)cc(O[C@@H]3O[C@H](CO)[C@@H](O)[C@H](O)[C@@H]3O[C@@H]3O[C@@H](C)[C@H](O)[C@@H](O)[C@@H]3O)cc2O)cc1O`, 9.35 µM (active). In the case of `CC(=O)NCC(=O)N1[C@H]2CC[C@H]1c1cc(Nc3ncc(C(F)(F)F)c(NC4CCC4)n3)ccc12` it was 0.118 µM (active); in that of `CC(C)C[C@@H](C=O)NC(=O)[C@H](CC(C)C)NC(=O)[C@H](CC(C)C)NC(=O)OCc1ccccc1` (Cbz-Leu-Leu-Leu-aldehyde), 1.18 µM (active).

In the case of `COc1cccc2c1C(=O)c1c(O)c3c(c(O)c1C2=O)C[C@@](O)(C(C)=O)C[C@H]3O[C@H]1C[C@H](N)[C@H](O)[C@H](C)O1`, the Potency is 0.0118 µM (active). In the case of `Cc1cn([C@@H]2O[C@H](CO)[C@@H](O)[C@H]2F)c(=O)[nH]c1=O` it was “inactive”; in that of `C#C[C@]1(O)CC[C@@H]2[C@@H]3CCC4=CC(=O)CC[C@@H]4[C@H]3CC[C@@]21CC`, “inactive”; in that of `OCc1ccccc1O[C@@H]1O[C@H](CO)[C@H](O)[C@H](O)[C@H]1O`, “inactive”. For the compound `Cc1cnc(Nc2ccc(N3CCN(C)CC3)cc2)nc1Nc1cccc(S(=O)(=O)NC(C)(C)C)c1`, the Potency is 2.35 µM (active). Consider `O=C(Nc1ccc(Oc2ccnc3[nH]ccc23)c(F)c1)c1cccn(-c2ccc(F)cc2)c1=O`, for which the Potency result is “inactive”. On to `CC(=O)N[C@@H]1[C@H](O[C@@H]2c3ccc(c(Cl)c3)Oc3cc4cc(c3O[C@H]3O[C@H](CO)[C@@H](O)[C@H](O)[C@H]3NC(=O)CCCCCCCC(C)C)Oc3ccc(cc3Cl)C[C@H]3NC(=O)[C@H](N)c5ccc(O)c(c5)Oc5cc(O)cc(c5)[C@H](NC3=O)C(=O)N[C@H]4C(=O)N[C@H]3C(=O)N[C@@H]2C(=O)N[C@@H](C(=O)O)c2cc(O)cc(O[C@H]4O[C@H](CO)[C@@H](O)[C@H](O)[C@H]4O)c2-c2cc3ccc2O)O[C@H](CO)[C@@H](O)[C@@H]1O`, for which the Potency entry was “inactive”. In the case of `COc1cc(N2CCC(C(N)=O)CC2)ccc1Nc1nc(N)c(Cl)c(Nc2ccccc2S(=O)(=O)C(C)C)n1` it was 0.132 µM (active); in that of `Cc1c2oc3c(C)ccc(C(=O)NC4C(=O)NC(C(C)C)C(=O)N5CCCC5C(=O)N(C)CC(=O)N(C)C(C(C)C)C(=O)OC4C)c3nc-2c(C(=O)NC2C(=O)NC(C(C)C)C(=O)N3CCCC3C(=O)N(C)CC(=O)N(C)C(C(C)C)C(=O)OC2C)c(N)c1=O` (stereo not given) (I: TVP[Sar][NMeV] / II: TVP[Sar][NMeV]; ester I:1-I:C, II:1-II:C; linker I:N-II:N via Actinocin(9to1); configuration not given here), “inactive”. With `Nc1cccc2c1C(=O)N(C1CCC(=O)NC1=O)C2=O` (stereo not given) the entry was “inactive”; with `c1coc(CNc2ncnc3nc[nH]c23)c1`, “inactive”. In the case of `COc1cc(C=CC(=O)CC(=O)C=Cc2ccc(O)c(OC)c2)ccc1O` it was 21.5 µM (active).
